This is one part of a sample in which hits are shown more often than they occur.
ST2 IL33 inh – IL1RL1 inhibition | Q01638 | AlphaLISA ST2-Fc/biotin-IL-33 interaction, 1 h | inhibition, % for hits at 17 µM | hit rate 2.3% among 78,000; in the data active means inhibition above about 30%
Target sequence (Q01638 whole entry, looked up): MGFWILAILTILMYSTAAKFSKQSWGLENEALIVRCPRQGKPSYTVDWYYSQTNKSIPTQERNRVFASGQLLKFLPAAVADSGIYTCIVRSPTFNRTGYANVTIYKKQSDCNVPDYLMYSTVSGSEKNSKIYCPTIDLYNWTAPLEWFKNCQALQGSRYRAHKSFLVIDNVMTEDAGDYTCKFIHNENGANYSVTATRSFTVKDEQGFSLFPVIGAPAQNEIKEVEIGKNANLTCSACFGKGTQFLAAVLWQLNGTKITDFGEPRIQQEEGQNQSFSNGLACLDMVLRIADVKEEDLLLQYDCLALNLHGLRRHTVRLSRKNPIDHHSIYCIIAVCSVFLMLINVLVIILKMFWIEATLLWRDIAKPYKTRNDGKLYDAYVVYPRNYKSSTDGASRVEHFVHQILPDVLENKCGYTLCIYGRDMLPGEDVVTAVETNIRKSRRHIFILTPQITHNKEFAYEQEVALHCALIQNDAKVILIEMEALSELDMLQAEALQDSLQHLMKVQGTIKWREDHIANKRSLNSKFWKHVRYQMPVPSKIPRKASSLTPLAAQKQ
Numbers stand for hits; – = inactive.

SMILES | ST2 IL33 inh
O=C1OC(c2ccc(Br)cc2)=N/C1=C\C=C\c1ccccc1 | –
COc1cc2c(cc1NC(=O)CN1C(=O)c3ccccc3C1=O)oc1ccccc12 | –
Cc1cc(C)c(N2CCC(=O)N2)c(C)c1 | 33.0%
O=C1NC(=O)/C(=C\c2ccccc2OCc2ccccc2)S1 | –
COc1cc(C=Nc2c(C)n(C)n(-c3ccccc3)c2=O)cc([N+](=O)[O-])c1O | –
Cc1nc(-c2c(C)[nH]c3ccccc23)cs1 | 36%
O=[N+]([O-])c1ccc(S(=O)(=O)N2CCN(CCCc3ccccc3)CC2)cc1 | 34%
O=S(=O)(c1ccccc1)c1nc(-c2ccco2)oc1SCc1ccccc1F | –
N#CSC(C#N)Cc1ccccc1 (configuration not stated) | 33%
Cc1ccc(Cl)cc1N(CC(=O)Nc1ccccc1Br)S(C)(=O)=O | –
CCN(CC)C(=O)[C@@H]1C[C@H](N)CN1C(=O)c1c(C)nn2c(C)cc(C)nc12 | –
CN1CCCN(Cc2cccc(Cl)c2)CC1 | –
CN1C[C@@H](NC(=O)Nc2cccc(F)c2)C[C@H]1c1nc(-c2cccnc2)no1 | –
Cc1c(C)n(C(=O)CN2CCc3ccccc3C2)c2ccccc12 | –
COc1ccc(S(=O)(=O)N2CCC(C(=O)N3CCC(Cc4ccccc4)CC3)CC2)cc1 | –
Cc1nc2ccc(I)cc2c(=O)n1C | –
Cc1ccc(NC(=O)CCc2ccccc2)cc1 | –
CC(=O)CSc1nc(-c2cccs2)cc(C(F)(F)F)c1C#N | –
FC(F)(F)c1cc(-c2ccc(Cl)cc2)nc(NCc2ccco2)n1 | –
O=C1NCCc2c1[nH]c1ccc(C#Cc3ccccc3)cc21 | –
O=[N+]([O-])c1ccc(N2CCN(S(=O)(=O)c3ccc(Cl)c(Cl)c3)CC2)cc1NC1CC1 | 30%
O=C(NCc1ccc(Cl)cc1)c1ccco1 | –
O=C(O)c1ccc(NC2=CC(=NS(=O)(=O)c3ccc(Cl)cc3)c3ccccc3C2=O)cc1 | 48.0%
CCOC(=O)c1c(C)nc(NC(C)=O)nc1N | –
CN(C(=O)c1cnn(-c2ccccc2)c1)C1CCCN(C2Cc3ccccc3C2)C1 (configuration not stated) | –
SMILES | ST2 IL33 inh
CC1=C(C(=O)N2CCCCC2)C(c2ccncc2)n2ncnc2N1 (configuration not stated) | –
Cc1ccc(OCCCN2CCN(C)CC2)c([N+](=O)[O-])c1 | –
CN1C[C@@H](NC(=O)CCC(=O)O)C[C@H]1c1nc(-c2ccccc2)no1 | –
O=C1CC(NC2CCN(Cc3ccco3)CC2)CN1CCc1ccccc1 (configuration not stated) | –
Cc1cnn(-c2ccc3nnc(-c4ccc(Cl)cc4)n3n2)c1 | 36%
COc1cc2c(cc1OC)CN(C1CCCN(C(=O)/C=C/c3cccs3)C1)CC2 (configuration not stated) | –
O=C(NC1CCCCCCC1)c1ccc2nc3ccccc3c(=O)n2c1 | –
COc1cc(/C=C2/SC(=Nc3ccccc3)NC2=O)ccc1OCC#N | 32.0%
O=C(O)Cn1c(=O)[nH]c2ccsc2c1=O | –
COc1ccc(C(=O)Nc2ccc3nn(-c4ccc(F)cc4)nc3c2)cc1OC | –
O=C(NC(Nc1ccc(C(F)(F)F)cc1Cl)C(Cl)(Cl)Cl)c1cccnc1 (configuration not stated) | 63%
Cc1ccc(C(=O)N[C@H]2CO[C@H]3[C@@H]2OC[C@@H]3n2nnnc2-c2ccc(N(C)C)cc2)cc1 | –
COc1ccc(OC)c(C=Nc2ccc(S(N)(=O)=O)cc2)c1 | –
O=C1[C@@H]2C3c4ccccc4C(c4ccccc43)[C@@H]2C(=O)N1c1ccc(Cl)cn1 | –
COc1ccc(CN2CCCN(CC(=O)Nc3ccc(C)cc3Cl)S2(=O)=O)cc1 | –
CC1=NN(c2ccccc2)C(=O)C1C(c1cccc(Cl)c1)C(C#N)C#N (configuration not stated) | 62%
COc1ccc(C(=O)Nc2ccccc2C(C)(C)C)cc1[N+](=O)[O-] | –
O=C(CN1C(=O)CCSc2ccccc21)Nc1ccc(Br)cc1 | –
O=c1c(NS(=O)(=O)c2cccc(F)c2)ccc2n1C[C@H]1C[C@@H]2CN(S(=O)(=O)c2cccs2)C1 | 44%
COc1ccc2cc3cc(C(=O)Nc4cccnc4)oc3nc2c1 | –
COc1ccc2cc3cc(C(=O)Nc4ccc(OC)c(OC)c4)oc3nc2c1 | –
COCc1nc(CN2CC(c3cccnc3)C2)no1 | –
CC1=C(C(=O)Nc2cccc(C)n2)C(c2ccc(Cl)cc2Cl)C2=C(CC(C)(C)CC2=O)N1 (configuration not stated) | –
COc1cccc(NC(=O)CSCc2ccc(Cl)cc2)c1 | –
CCC(C)NC(=O)C1(O)c2ccccc2NC(=O)N1c1ccc(Cl)cc1 (configuration not stated) | –
SMILES | ST2 IL33 inh
COc1cc(/C=C2\C(=O)Nc3ccc(Br)cc32)cc(Br)c1O | –
O=[N+]([O-])c1cc2c(cc1C=Nc1ccc(O)c(-c3nc4ccccc4[nH]3)c1)OCO2 | 30%
O=C(CN1C(=O)/C(=C/c2ccccc2F)Sc2ccccc21)NC1CCCCCC1 | –
COc1cc(Cl)ccc1OCc1cc(C(=O)N2CCN(C)C[C@@H]2c2ccccc2)no1 | –
Clc1ccc2c(c1)C1CC(c3ccccc3)=NN1CO2 (configuration not stated) | –
CCOC(=O)c1c(NC(=O)c2cc(-c3cccs3)on2)sc2c1CCCC2 | –
O=C1NCC(=O)N2CCc3ccccc3C12 (configuration not stated) | –
O=C(COc1ccccc1)OCC(=O)N1c2ccccc2Sc2ccccc21 | –
Cc1cc(N2CCOCC2)nc2ccc(NC(=O)CCC(=O)NCC3CCCO3)cc12 (configuration not stated) | –
Cn1c(=O)c2c(-c3ccccc3)n3ncccc3c2n(C)c1=O | –
CCN1CCN(c2nc3c(c(=O)n(C)c(=O)n3C)n2CCSc2nc3ccccc3o2)CC1 | –
CC(Cn1ccc2ccccc21)NC1CCN(c2ccc(NC(=O)c3cnccn3)cc2)CC1 (configuration not stated) | –
O=C(Nc1ccc2nc(SCC(=O)N3CCOCC3)sc2c1)c1ccccc1[N+](=O)[O-] | –
O=C(c1ccccc1)N1CCC(NCCN2CCc3ccccc32)CC1 | –
COc1ccccc1C1Nc2ccc(C(=O)c3ccccc3)cc2NC2=C1C(=O)CC(C)(C)C2 (configuration not stated) | 31%
COc1ccc(C(=O)Nc2ccc(OC)cc2OC)cc1 | –
O=C(Nc1ccccc1F)c1ccccc1 | –
O=c1cc[nH]c2ccc([N+](=O)[O-])cc12 | –
CCc1ccc(S(=O)(=O)N(CC)CC)cc1 | –
Cc1cc(N2CCOCC2)nc(N2CCN(S(=O)(=O)c3cccc(F)c3)CC2)n1 | –
Cc1noc(C)c1CCC(=O)N1CCCC2(CC1)CN(C)C(=O)O2 (configuration not stated) | –
COc1cccc(-n2cc(CN(C)Cc3nc4ccccc4[nH]3)cn2)c1 | –
O=C1Nc2ccc(Br)cc2/C1=C/c1cccc(F)c1 | 30%
Cc1ccc(C(=O)Nc2ccc3c(c2)ncn3-c2ccccc2C)cc1 | –
COc1cccc(S(=O)(=O)c2c(C)cc(C)cc2C)c1 | –
SMILES | ST2 IL33 inh
CCOc1ccc2c(=O)c(-c3ccccc3OC)coc2c1 | –
Cc1ccnc(Nc2nc(-c3ccc(O)c(O)c3)cs2)c1 | 44.0%
N#Cc1nc(COc2ccc(Br)cc2)oc1N1CCCCC1 | 64%
Cc1nc(S(=O)(=O)c2ccccc2)c(N2CCCCC2)o1 | –
Cc1onc(-c2ccccc2)c1C(=O)Nc1cc2cccc([N+](=O)[O-])c2oc1=O | 46%
COc1cc(OC)c(C2SC(NC(C)=O)=NN2C(C)=O)cc1Br (configuration not stated) | –

Screens as filed in PubChem BioAssay.
